Laboratory results: PubChem BioAssay (NCATS)
Records with an inconclusive call do not appear. Activity calls are given as the source filed them. Unless noted, the call rests on the fitted dose curve; in most records, active means well fitted curve in the direction sought with a large enough effect; inconclusive means small, poorly fitted or top-dose-only effect, or another doubt; inactive means no such curve, though single readings can be large; an effect the other way counts as inactive or inconclusive.

Assays:
[1] = target: Thioredoxin reductase 1, cytoplasmic (Rattus norvegicus) (UniProt O89049); assay: qHTS Assay for Substrates of Mammalian Selenoprotein Thioredoxin Reductase 1 (TrxR1) (AID 488772);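 further: series mostly up to about 57 µM; 0% is about no effect; a drop in NADPH fluorescence below the no-compound background marks a TrxR1 substrate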
Thioredoxin reductase 1, cytoplasmic (Rattus norvegicus), sequence (O89049 whole entry, looked up): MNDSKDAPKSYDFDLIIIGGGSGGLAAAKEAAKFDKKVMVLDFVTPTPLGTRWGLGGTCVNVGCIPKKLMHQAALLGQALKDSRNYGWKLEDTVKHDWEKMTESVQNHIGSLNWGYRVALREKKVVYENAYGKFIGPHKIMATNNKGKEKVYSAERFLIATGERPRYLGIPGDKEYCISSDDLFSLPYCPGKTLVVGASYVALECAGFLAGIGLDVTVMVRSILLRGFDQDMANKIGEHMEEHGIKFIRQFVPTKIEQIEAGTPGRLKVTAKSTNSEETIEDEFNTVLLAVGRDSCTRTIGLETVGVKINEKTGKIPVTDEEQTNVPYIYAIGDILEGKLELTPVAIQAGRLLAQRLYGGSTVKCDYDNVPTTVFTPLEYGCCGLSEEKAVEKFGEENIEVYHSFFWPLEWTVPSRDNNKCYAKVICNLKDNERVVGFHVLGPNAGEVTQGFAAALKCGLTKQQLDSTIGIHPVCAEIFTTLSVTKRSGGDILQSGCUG
Procedure, shortened: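 In this dual-purpose format, potential substrates are identified from the first fluorescence read after selenite addition, not from the 8-minute delta. Rat enzyme is preincubated with NADPH and then with compound at ~22 deg C.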

[2] = target: Thioredoxin reductase 1, cytoplasmic (Rattus norvegicus) (UniProt O89049); assay: qHTS Assay for Inhibitors of Mammalian Selenoprotein Thioredoxin Reductase 1 (TrxR1) (AID 488773); conditions: Potency: inhibition; further: nearly all actives have a fitted effect of over 40% in size; further: potency means the concentration at half of the fitted maximal effect
Procedure, shortened: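 Inhibition is scored from the loss of NADPH fluorescence between first and last reads of an 8-min kinetic run. Selenite (400 uM) was the substrate, added after 15 min compound preincubation at room temperature.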

[3] = target: Flap endonuclease 1 (Homo sapiens) (UniProt P39748); assay: qHTS Validation Assay for the Inhibitors of Human Flap endonuclease 1 (FEN1) (AID 488816); further: potency means the concentration at half of the fitted maximal effect
Procedure, shortened: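 Enzyme reagent 10 nM; cpds pinned; 15 min RT preinc.; substrate 50 nM final; reads t=0 and 15 min; no-enzyme buffer wells as neg. control; normalized data, 4-parameter Hill fit.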

[4] = target: M-phase phosphoprotein 8 (Homo sapiens) (UniProt Q99549); assay: qHTS Validation Assay for Inhibitors for MPP8 Chromodomain Interactions with Methylated Histone Tails (AID 488949); further: nearly all actives have a fitted effect of over 55% in size; further: potency means the concentration at half of the fitted maximal effect
M-phase phosphoprotein 8 (Homo sapiens), sequence (Q99549 whole entry, looked up): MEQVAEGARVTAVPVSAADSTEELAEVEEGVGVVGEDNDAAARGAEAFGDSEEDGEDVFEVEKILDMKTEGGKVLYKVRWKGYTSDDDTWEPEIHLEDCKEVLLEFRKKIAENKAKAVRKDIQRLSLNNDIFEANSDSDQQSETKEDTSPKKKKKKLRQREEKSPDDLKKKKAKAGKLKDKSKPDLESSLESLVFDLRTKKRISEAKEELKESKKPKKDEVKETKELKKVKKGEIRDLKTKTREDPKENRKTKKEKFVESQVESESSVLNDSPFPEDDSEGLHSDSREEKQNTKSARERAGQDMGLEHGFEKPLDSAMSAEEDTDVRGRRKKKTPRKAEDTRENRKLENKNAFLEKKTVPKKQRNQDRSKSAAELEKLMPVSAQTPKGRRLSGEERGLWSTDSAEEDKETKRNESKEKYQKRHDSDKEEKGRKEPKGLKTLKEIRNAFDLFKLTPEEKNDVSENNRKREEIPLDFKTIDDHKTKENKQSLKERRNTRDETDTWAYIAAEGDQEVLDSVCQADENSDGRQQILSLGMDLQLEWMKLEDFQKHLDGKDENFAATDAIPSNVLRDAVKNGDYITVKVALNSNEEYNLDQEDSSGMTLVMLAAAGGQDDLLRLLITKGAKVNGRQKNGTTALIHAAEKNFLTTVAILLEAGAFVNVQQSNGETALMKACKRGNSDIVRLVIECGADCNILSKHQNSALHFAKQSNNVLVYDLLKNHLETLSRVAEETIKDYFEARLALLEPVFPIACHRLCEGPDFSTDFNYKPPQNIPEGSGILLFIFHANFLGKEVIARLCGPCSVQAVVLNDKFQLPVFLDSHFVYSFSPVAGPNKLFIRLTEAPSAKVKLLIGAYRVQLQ
Procedure, shortened: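 50 nM MPP8 + 50 nM b-H3K9me3 peptide, PBS pH 7.4/0.01% Tween-20, 30 min RT; + cpd 30 min RT; + AlphaScreen donor/Ni-chelate acceptor beads 10 ug/mL final, 30 min dark; luminescence read.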

[5] = target: Chromobox protein homolog 1 (Homo sapiens) (UniProt P83916); assay: qHTS Validation Assay for Inhibitors of HP1-beta Chromodomain Interactions with Methylated Histone Tails (AID 488953); further: nearly all actives have a fitted effect of over 50% in size; further: potency means the concentration at half of the fitted maximal effect
Procedure, shortened: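 AlphaScreen proximity signal from streptavidin donor and nickel chelate acceptor beads (final 10 ug/mL) after 30 min dark incubation. Compounds had 30 min at room temperature with preformed complex of 50 nM HP1-beta and 50 nM b-H3(1-18)K9me3 in PBS pH 7.4 with 0.01% Tween-20.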

[6] = target: Methanococcus maripaludis chaperonin (MmCpn) (UniProt Q6LX38); assay: High-Throughput Screening for Modulators of Cytosolic Chaperonin Activity: MmCpn Primary Screen (AID 488978);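 further: 50 nM MmCpn enzyme hydrolysing 30 µM ATP at 37 °C; 0% is about no effect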
Methanococcus maripaludis chaperonin (MmCpn), sequence (Q6LX38 1-543): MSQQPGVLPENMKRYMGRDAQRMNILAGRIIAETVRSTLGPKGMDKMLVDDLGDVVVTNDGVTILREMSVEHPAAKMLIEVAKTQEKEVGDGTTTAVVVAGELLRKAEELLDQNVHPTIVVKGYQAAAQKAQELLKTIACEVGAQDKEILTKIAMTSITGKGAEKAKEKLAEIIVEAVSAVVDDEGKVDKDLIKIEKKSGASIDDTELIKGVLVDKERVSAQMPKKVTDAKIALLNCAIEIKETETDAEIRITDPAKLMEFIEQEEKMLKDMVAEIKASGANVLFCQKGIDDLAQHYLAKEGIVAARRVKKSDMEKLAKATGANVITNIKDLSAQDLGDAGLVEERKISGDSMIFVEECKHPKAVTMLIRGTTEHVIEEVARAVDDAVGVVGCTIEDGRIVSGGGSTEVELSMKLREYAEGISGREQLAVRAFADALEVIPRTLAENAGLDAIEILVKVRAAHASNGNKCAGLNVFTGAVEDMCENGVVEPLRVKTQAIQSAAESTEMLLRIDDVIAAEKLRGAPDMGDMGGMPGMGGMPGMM
Procedure, shortened: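 Steps: chaperonin 50 nM final; add compound, 5 min RT; start with ATP, 30 uM final; hold 10 min at 37C; add ADP Transcreener HTRF reagent, 5 min; read ex 320, em 590 and 665 nm.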

[7] = target: D(1A) dopamine receptor (Homo sapiens) (UniProt P21728); assay: HTS Assay for Allosteric Agonists of the Human D1 Dopamine Receptor: Primary Screen for Agonists (AID 488981); further: potency means the concentration at half of the fitted maximal effect; on activation: 0% is about no effect
Procedure, shortened: (§1)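 Tetracycline-induced HEK293 Trex D1 cells with forced coupling to calcium, loaded with no-wash calcium dye; kinetic fluorescence read 180 s after compound addition for agonism, then a further 180 s after an EC20 dopamine challenge for potentiation.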

[8] = target: D(1A) dopamine receptor (Homo sapiens) (UniProt P21728); assay: HTS Assay for Allosteric Agonists of the Human D1 Dopamine Receptor: Primary Screen for Potentiators (AID 488982); further: 0% is about no effect
Procedure, shortened: as §1

[9] = target: D(1A) dopamine receptor (Homo sapiens) (UniProt P21728); assay: HTS Assay for Allosteric Agonists of the Human D1 Dopamine Receptor: Primary Screen for Antagonists (AID 488983);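 further: calcium flux response to an EC80 dopamine challenge measured with no-wash dye; on the % scale 0 is the no-effect control and ±100 the full control effect; nearly all actives have a fitted effect of over 65% in size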
Procedure, shortened: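 Calcium-flux read-out in inducible HEK293 T-REx cells expressing D1, dye-loaded 30–90 min at room temperature. Kinetic reads: 180 s after compound (agonist phase), then 180 s after an EC80 dopamine challenge.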

[10] = Validation screen for small molecules that induce genotoxicity in human embryonic kidney (HEK293T) cells expressing luciferase-tagged ELG1 (AID 493106); further: 0% is about no effect
Procedure, shortened: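 ELG1-luciferase reporter readout (ONE-Glo, 30 min, room temperature) after 16 hr compound treatment at 37 °C of HEK293T cells at 2,000 per well. Rising luminescence flags genotoxic stress.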

[11] = target: ATPase family AAA domain-containing protein 5 (Homo sapiens) (UniProt Q96QE3); assay: Validation screen for small molecules that inhibit ELG1-dependent DNA repair in human embryonic kidney (HEK293T) cells expressing luciferase-tagged ELG1 (AID 493107); further: nearly all actives have a fitted effect of over 70% in size; further: potency means the concentration at half of the fitted maximal effect
ATPase family AAA domain-containing protein 5 (Homo sapiens), sequence (Q96QE3 whole entry, looked up, the tested form may be a part): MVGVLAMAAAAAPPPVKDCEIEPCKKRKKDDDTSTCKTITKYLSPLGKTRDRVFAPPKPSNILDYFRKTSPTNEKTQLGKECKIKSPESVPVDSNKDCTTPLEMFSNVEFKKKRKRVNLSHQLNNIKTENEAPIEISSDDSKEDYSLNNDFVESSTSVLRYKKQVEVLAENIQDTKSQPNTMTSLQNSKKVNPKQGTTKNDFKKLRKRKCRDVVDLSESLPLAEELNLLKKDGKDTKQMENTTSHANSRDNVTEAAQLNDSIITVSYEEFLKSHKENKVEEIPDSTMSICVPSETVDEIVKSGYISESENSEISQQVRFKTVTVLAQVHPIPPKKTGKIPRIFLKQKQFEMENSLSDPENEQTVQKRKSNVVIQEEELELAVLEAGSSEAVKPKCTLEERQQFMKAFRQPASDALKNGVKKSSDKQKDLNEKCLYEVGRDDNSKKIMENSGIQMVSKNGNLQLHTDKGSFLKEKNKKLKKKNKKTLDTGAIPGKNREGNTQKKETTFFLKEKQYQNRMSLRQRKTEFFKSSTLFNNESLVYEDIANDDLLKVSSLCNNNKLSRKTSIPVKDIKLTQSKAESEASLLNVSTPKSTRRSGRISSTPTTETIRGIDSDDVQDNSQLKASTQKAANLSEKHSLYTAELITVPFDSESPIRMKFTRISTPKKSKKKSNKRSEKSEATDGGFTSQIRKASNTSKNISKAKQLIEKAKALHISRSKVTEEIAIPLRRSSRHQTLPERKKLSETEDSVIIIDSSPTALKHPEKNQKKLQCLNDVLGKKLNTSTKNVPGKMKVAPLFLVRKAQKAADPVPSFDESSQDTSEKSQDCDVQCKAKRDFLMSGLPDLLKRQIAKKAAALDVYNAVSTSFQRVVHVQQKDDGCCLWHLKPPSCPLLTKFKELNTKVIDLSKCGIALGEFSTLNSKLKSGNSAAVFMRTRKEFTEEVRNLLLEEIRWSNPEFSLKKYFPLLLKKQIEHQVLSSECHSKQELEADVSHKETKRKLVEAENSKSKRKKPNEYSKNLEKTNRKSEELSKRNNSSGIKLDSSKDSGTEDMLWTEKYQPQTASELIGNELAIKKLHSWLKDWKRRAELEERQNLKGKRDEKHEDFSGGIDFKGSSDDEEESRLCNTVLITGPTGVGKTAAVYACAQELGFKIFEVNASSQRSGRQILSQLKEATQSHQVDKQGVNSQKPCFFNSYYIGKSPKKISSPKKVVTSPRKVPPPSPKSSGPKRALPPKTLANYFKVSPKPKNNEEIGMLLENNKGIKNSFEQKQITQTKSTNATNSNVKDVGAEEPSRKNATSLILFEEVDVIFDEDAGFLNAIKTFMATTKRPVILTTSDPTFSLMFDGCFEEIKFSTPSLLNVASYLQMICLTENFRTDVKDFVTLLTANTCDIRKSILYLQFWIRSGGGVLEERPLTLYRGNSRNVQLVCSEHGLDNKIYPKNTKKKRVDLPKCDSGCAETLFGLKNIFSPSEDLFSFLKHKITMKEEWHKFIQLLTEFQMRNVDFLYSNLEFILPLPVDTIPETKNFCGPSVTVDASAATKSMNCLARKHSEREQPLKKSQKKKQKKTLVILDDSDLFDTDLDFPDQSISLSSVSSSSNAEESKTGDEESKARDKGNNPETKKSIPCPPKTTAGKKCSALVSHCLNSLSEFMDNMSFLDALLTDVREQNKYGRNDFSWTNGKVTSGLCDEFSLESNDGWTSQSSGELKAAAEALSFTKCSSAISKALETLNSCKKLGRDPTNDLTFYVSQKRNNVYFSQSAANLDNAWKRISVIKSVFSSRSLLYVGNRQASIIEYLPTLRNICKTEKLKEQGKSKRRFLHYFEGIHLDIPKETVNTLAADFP
Procedure, shortened: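 Luciferase read-out, ONE-Glo, 30 min at room temperature, follows 16 h co-exposure at 37 C of compound and the DNA-damaging agent 5-fluorouridine. Cells: HEK293T with ELG1-luciferase fusion, 2,000 per well, DMSO as vehicle.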

[12] = Quantitative high throughput screen for delayed death inhibitors of the malarial parasite plastid, 96 hour incubation (AID 488745); further: series mostly up to about 29 µM; on the % scale 0 is the no-effect control and ±100 the full control effect; nearly all actives have a fitted effect of over 70% in size
Procedure, shortened: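 Decreased firefly luciferase luminescence indicates inhibited growth of reporter-integrated P. falciparum after two generations (96 h, 37 C, 5% CO2). Infected erythrocytes at 0.1% parasitemia, 2% hematocrit, in Albumax-supplemented RPMI 1640.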

[13] = Quantitative high throughput screen for delayed death inhibitors of the malarial parasite plastid, 48 hour incubation (AID 488752); further: nearly all actives have a fitted effect of over 65% in size; further: potency means the concentration at half of the fitted maximal effect
Procedure, shortened: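 One-generation (48 h) growth assay: a decrease in luciferase signal from an integrated reporter in P. falciparum-infected red cells (0.1% parasitemia, 2% hematocrit) after compound exposure at 37 C indicates parasite inhibition.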

[14] = target: Transient receptor potential cation channel subfamily V member 1 (Homo sapiens) (UniProt Q8NER1); assay: HTS Assay for Compounds that Act as Enhancers of the Vanilloid Receptor 1 (AID 488979); further: 0% is about no effect
Transient receptor potential cation channel subfamily V member 1 (Homo sapiens), sequence (Q8NER1 whole entry, looked up): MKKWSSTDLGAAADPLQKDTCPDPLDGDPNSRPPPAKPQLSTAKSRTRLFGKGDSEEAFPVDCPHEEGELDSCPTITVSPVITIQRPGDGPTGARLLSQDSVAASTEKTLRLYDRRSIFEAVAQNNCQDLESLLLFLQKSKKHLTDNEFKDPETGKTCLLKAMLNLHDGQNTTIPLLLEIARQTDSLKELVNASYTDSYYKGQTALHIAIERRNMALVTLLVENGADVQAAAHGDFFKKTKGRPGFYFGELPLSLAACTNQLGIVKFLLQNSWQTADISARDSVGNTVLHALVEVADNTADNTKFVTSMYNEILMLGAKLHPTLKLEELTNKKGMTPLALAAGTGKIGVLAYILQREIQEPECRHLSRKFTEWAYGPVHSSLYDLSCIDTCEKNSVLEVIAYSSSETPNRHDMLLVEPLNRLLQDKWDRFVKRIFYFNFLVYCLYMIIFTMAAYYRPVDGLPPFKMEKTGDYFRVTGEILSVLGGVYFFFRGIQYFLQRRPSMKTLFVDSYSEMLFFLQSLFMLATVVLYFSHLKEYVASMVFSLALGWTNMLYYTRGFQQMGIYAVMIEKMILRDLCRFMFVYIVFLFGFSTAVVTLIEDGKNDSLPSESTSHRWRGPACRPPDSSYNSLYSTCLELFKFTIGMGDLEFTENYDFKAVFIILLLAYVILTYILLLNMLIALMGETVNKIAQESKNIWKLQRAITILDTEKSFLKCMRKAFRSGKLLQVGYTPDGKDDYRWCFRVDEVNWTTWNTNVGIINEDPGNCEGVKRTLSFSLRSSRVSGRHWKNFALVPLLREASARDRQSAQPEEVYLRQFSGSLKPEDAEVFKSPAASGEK
Procedure, shortened: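 TRPV1 cells loaded with Fluo-8 calcium dye; compound added and Ca2+ signal (ex 480/em 520 nm) followed 3 min, then capsaicin at EC20 added and read 2 more min to detect enhancement.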

[15] = target: Thyrotropin-releasing hormone receptor (Homo sapiens) (UniProt P34981); assay: qHTS for Small Molecule Agonists and Allosteric Enhancers of Human TRH Receptor: Validation Screen for Agonists (AID 493127;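 active means calcium activation more than 3 SD above the typical response in the agonist read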;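 further: intracellular calcium rise by fluo-8 fluorescence before TRH EC20 addition; 0% is about no effect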); conditions: TRH receptor agonist cell assay; at 2 µM; stronger effect = higher value
Procedure, shortened: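 Compound-evoked intracellular calcium release in fluo-8-loaded TRHR cells, read kinetically on FDSS (Ex 480/Em 530, 1 s/cycle) after 23 nL pintool transfer. Agonist phase preceded 10 nM TRH EC20 addition.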

[16] = target: Thyrotropin receptor (Homo sapiens) (UniProt P16473); assay: qHTS Assay for Antagonists of the Thyroid Stimulating Hormone Receptor (AID 488980); further: series mostly up to about 58 µM; 0% is about no effect
Procedure, shortened: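 Readout is cAMP by HTRF competition between cellular cAMP and cAMP-d2 for a cryptate-labelled antibody. Antagonism was assessed in TSHR-transfected HEK293 cells stimulated with 4 nM TSH (EC80, final) in the presence of RO 20-1724.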

[17] = target: ATP-dependent 6-phosphofructokinase (Trypanosoma brucei brucei) (UniProt O15648); assay: qHTS Assay to Find Inhibitors of T. brucei phosphofructokinase: hit validation (AID 492961); further: series mostly up to about 51 µM; on the % scale 0 is the no-effect control and ±100 the full control effect
ATP-dependent 6-phosphofructokinase (Trypanosoma brucei brucei), sequence (O15648 whole entry, looked up): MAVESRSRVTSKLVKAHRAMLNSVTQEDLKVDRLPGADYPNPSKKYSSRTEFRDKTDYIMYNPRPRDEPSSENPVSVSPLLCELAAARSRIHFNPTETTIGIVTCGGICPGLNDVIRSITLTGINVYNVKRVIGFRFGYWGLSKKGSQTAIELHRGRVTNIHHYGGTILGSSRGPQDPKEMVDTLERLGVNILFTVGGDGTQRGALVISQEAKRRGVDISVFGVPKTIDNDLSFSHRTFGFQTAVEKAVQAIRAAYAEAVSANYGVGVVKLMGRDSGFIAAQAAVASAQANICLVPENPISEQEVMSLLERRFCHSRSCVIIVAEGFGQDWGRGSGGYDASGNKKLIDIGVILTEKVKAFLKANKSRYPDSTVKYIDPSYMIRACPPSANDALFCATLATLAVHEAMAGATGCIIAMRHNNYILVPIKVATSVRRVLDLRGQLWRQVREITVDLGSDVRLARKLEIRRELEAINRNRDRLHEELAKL
Procedure, shortened: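 Luminescence from ADP-Glo reports ADP generated as T. brucei PFK (1.25 nM) phosphorylates 0.5 mM fructose-6-phosphate using 0.1 mM ATP. Reactions ran 45 min at room temperature, pH 8.0.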

[18] = target: ATP-dependent 6-phosphofructokinase (Trypanosoma brucei brucei) (UniProt O15648); assay: qHTS Validation Assay to Find Inhibitors of T. brucei phosphofructokinase (AID 485368); further: potency means the concentration at half of the fitted maximal effect
Procedure, shortened: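 Luminescent ADP detection measures PFK turnover of fructose-6-phosphate (0.5 mM) with ATP (0.1 mM) at pH 8.0. Reaction runs 45 min at room temperature with 1.25 nM enzyme; inhibitors tested as titrations up to 57 uM.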

COc1ccc(CCn2nnnc2C2(c3ccc(C)cc3)CC2)cc1
inactive: outcome [1] | Potency [2] | Potency [3] | Potency [4] | Potency [5] | outcome [6] | Potency [7] | Potency [8] | Potency [9] | Potency [10] | Potency [11]

CCn1c(=O)[nH]c2cc(Cl)c(Cl)cc21
inactive: Potency [12] | Potency [13] | outcome [1] | Potency [2] | Potency [4] | Potency [5] | outcome [6] | outcome [14] | Potency [7] | Potency [8] | Potency [9] | activation [15] 1.69%

CN1CCN(c2nc3cc(C(F)(F)F)ccc3n3cccc23)CC1
inactive: outcome [1] | Potency [2] | Potency [3] | Potency [4] | outcome [6] | outcome [14] | outcome [16] | Potency [8] | Potency [11] | activation [15] 1.06%
active: Potency [13] 8.28 µM

c1ccc(C2CN3CCSC3=N2)cc1 (centres undefined)
inactive: Potency [12] | Potency [13] | outcome [1] | Potency [2] | Potency [3] | Potency [4] | Potency [5] | outcome [6] | outcome [14] | outcome [16] | Potency [7] | Potency [8] | Potency [9] | outcome [17] | Potency [10] | Potency [11] | activation [15] -0.188%

CC1CCN(CC[C@H]2CCCN2S(=O)(=O)c2cccc(O)c2)CC1
inactive: Potency [12] | Potency [13] | outcome [1] | Potency [2] | Potency [3] | Potency [4] | Potency [5] | outcome [6] | outcome [14] | Potency [7] | Potency [8] | activation [15] 2.44%

NOCC(=O)O
inactive: Potency [18] | outcome [1] | Potency [2] | Potency [3] | Potency [4] | Potency [5] | outcome [6] | outcome [14] | outcome [16] | Potency [7] | Potency [9] | Potency [10] | Potency [11] | activation [15] 0.25%

N#Cc1cc([N+](=O)[O-])c2sc(C(N)=O)[n+]([O-])c2c1
inactive: outcome [1] | Potency [2] | Potency [3] | Potency [4] | outcome [6] | Potency [7] | Potency [8] | Potency [9] | Potency [10]
active: Potency [11] 16.4 µM

c1ccc2nc(C3=NCCN3)ccc2c1
inactive: Potency [12] | Potency [13] | outcome [1] | Potency [2] | Potency [4] | Potency [5] | outcome [14] | outcome [16] | Potency [7] | Potency [8] | Potency [9] | Potency [10] | Potency [11]

CN1Cc2sccc2C(c2ccc(O)c(O)c2)C1 (centres undefined)
active: Potency [2] 16.8 µM
inactive: outcome [1] | Potency [3] | Potency [4] | outcome [6] | Potency [8] | Potency [10]

O=C(O)CCC(=O)N1CCCC1C(=O)O (centres undefined)
inactive: Potency [18] | Potency [12] | outcome [1] | Potency [2] | Potency [3] | Potency [4] | Potency [5] | outcome [6] | outcome [14] | outcome [16] | Potency [8] | Potency [10] | Potency [11]

Nc1ccc2c3c(cccc13)C(=O)NC2=O
active: Potency [7] 11.2 µM | activation [15] 87.4%
inactive: Potency [12] | Potency [13] | outcome [1] | Potency [2] | Potency [4] | Potency [5] | outcome [6] | outcome [16] | Potency [9]

Cc1nc(N=Nc2cc(S(=O)(=O)O)c3cc([N+](=O)[O-])cc(S(=O)(=O)O)c3c2)c(COP(=O)(O)O)c(C=O)c1O
active: Potency [18] 7.57 µM | Potency [3] 23.8 µM | Potency [4] 10 µM | Potency [5] 28.2 µM
inactive: Potency [12] | Potency [13] | outcome [1] | outcome [6] | outcome [14] | outcome [16] | Potency [7] | Potency [8] | Potency [10] | Potency [11] | activation [15] 0.25%

COc1ccc2c(c1)c(CC(=O)O)c(C)n2C(=O)c1ccccc1
inactive: Potency [13] | outcome [1] | Potency [2] | Potency [3] | Potency [4] | Potency [5] | outcome [6] | outcome [14] | outcome [16] | Potency [7] | Potency [8] | Potency [9] | Potency [10] | Potency [11] | activation [15] 0.812%

CCN(CC)CCOC(=O)c1cc(Cl)c(N)cc1OC
inactive: Potency [12] | Potency [13] | outcome [1] | Potency [2] | Potency [3] | Potency [5] | outcome [6] | outcome [14] | outcome [16] | Potency [7] | Potency [8] | Potency [9] | Potency [10] | Potency [11] | activation [15] 1.5%

COc1ccc(C(=O)NCc2cccnc2)cc1C(=O)NCc1cccnc1
inactive: Potency [18] | Potency [13] | outcome [1] | Potency [3] | Potency [5] | outcome [6] | outcome [14] | outcome [16] | Potency [7] | Potency [9] | Potency [10] | Potency [11] | activation [15] 0.938%
